The entries come from a sample that favours hits as a whole.
Tgondii IFNg: inhibitors of Toxoplasma gondii growth with IFN-gamma; Toxoplasma gondii growth in IFN-gamma-treated host cells; active compounds read low; activity change, negative = inhibition, % (test concentration not listed); 69,000 tested, 3.8% active; in the data active means activity change below about -70%, passing the limit was not always enough;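 further: host cells are HeLa cells infected with Toxoplasma gondii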
The depositor's hits bear a star; ! = repeats disagree.

SMILES | Tgondii IFNg
Cc1cccc(-c2nnc(-c3nc(NCCc4ccco4)c4ccccc4n3)o2)c1 | -100*
Cc1cc(C)nc(N2CCCC(C)(C(=O)N3CCOCC3)C2)n1 (centres undefined) | -34
Cc1ccc(Nc2ncnc3c2cnn3-c2ccc(Cl)cc2)cc1 | 22
COc1ccccc1CNC(=O)c1nc(-c2ccc(C)cc2)n2c1CCCCC2 | -115*
CCOc1cc(CNC(=O)c2nc(N3CCOCC3)c3ccccc3n2)ccc1OC | -20
CC(C)N1CCC2(CC1)CC(NC(=O)C1CCOC1)c1ccccc1O2 (centres undefined) | -5
CN1CCC(Nc2ncc3ncnc(Nc4ccc(F)c(Cl)c4)c3n2)CC1 | -30
COc1ccc(-c2cccc(-c3nc(C(=O)N(C)C)cc4c3[C@H](CCO)N([S@@](=O)C(C)(C)C)C4)c2)cc1 | -29
C#C[C@]1(OC(C)=O)CC[C@H]2[C@@H]3CCC4=C[C@@H](OC(C)=O)CC[C@@H]4[C@H]3CC[C@@]21C | -34
CN(C)CCCC1(c2ccc(F)cc2)OCc2cc(C#N)ccc21 (centres undefined) | -3
COc1ccc(CN(C)C[C@H]2OCCCC[C@@H](C)Oc3ccc(NC(=O)C4CCCCC4)cc3C(=O)N([C@H](C)CO)C[C@H]2C)cc1 | 39
Cn1cc(N2C[C@@H]3CN(c4ccccn4)C[C@H]3C2=O)cn1 | -87*
C[C@]12CCC(=O)C=C1CCC1C2C(=O)C[C@@]2(C)C1CC[C@]2(O)C(=O)CO (some centres undefined) | 12
CCOC(=O)c1nc(-c2ccc(Cl)cc2)no1 | 25
CC1CCCCN1CCNC(=O)c1csc(-c2ccc(N3CCCC3)nc2)n1 (centres undefined) | -46
CCS(=O)(=O)N1CCC2(CC1)OC(=O)C(C)=C2C(=O)NCCCOC(C)C | 60
CCc1ccc(CNC(=O)Cn2ncc3c(N4CCCCCC4)ncnc32)cc1 | -92*
COc1c(F)cc(C(=O)N2CCC(c3ccc(C(=O)O)cc3)C2)cc1F (centres undefined) | -2
O=C(CNC(=O)OCc1ccccc1)NC1CCCCCC1 | 12
CCN1C(=O)N(C2Cc3ccccc3C2)C(=O)C12CCN(Cc1ccc3c(c1)OCCO3)CC2 | 12
Cc1oc(-c2cccc(C(F)(F)F)c2)nc1CN(C)Cc1cnccn1 | 8
O=C(Cn1c(=O)cc(-c2nc(C3CC3)no2)c2ccccc21)Nc1ccc2c(c1)OCO2 | 24
O=S(=O)(Nc1cc(Sc2ncn[nH]2)c(O)c2ccccc12)c1cccs1 | -98*
Cn1c(=O)n(C)c2cc(NC(=O)CSc3ncc(C#N)c(N)n3)ccc21 | 50
C=CCOc1ccc2c(=O)cc(C(=O)OCC)oc2c1CCC | -3
SMILES | Tgondii IFNg
Cc1nc2c(c(NC3CC3)n1)CCN(Cc1cnn(C)c1)CC2 | -52
O=C(NC1CC1)C1CN(Cc2cccn2-c2nccs2)CCN1 (centres undefined) | 15
Cc1cnn(Cc2nc(-c3ccc(NC(=O)c4ccc(C#N)cc4)cc3)oc2C)c1 | -52
Cn1ccc(C(=O)N2CC[C@@H]3OCCN(S(C)(=O)=O)[C@@H]3C2)n1 | 19
CCOc1ccccc1C(=O)NCCc1csc(-c2ccc(Cl)cc2)n1 | -80*
COC(=O)c1c(NCc2c(C)noc2C)c2ccccc2[nH]c1=O | 14
O=C(O)c1ccc(-c2c[nH]c3ncc(-c4ccccc4)cc23)cc1C1CCCC1 | -85*
COC(=O)c1cccc(CN2CCC(n3nc(C)cc3C)C2)n1 (centres undefined) | -9
Cc1nc(-c2cc(C(=O)NCCN(C)C)c3ccccn23)cn1-c1nccs1 | 21
CCOC(=O)c1cnn(C)c1NS(=O)(=O)c1ccc(Cl)cc1 | -62
COc1ccc(S(=O)(=O)Nc2ccc3c(c2)C(=O)N([C@@H](C)CO)C[C@H](C)[C@H](CN(C)S(=O)(=O)c2ccc(Cl)cc2)OCCCC[C@@H](C)O3)cc1 | -112*
CC1CCN(S(=O)(=O)c2ccc3c(c2)CCC(=O)N3CC(=O)Nc2ccc3c(c2)OCO3)CC1 | -18
COc1ncnc2c1CCN(S(=O)(=O)C1CC1)CC2 | 16
CC(C)n1cnnc1CN(C)c1nc(-c2cccnc2)nc2c1CNC2 | 3
Cn1c2c(ccc1=O)CC(NCc1ccc3c(c1)OCO3)CC2 (centres undefined) | -1
O=C(c1ccc(-c2cccs2)s1)c1ccc(F)cc1F | 151
C=CCn1c(SCC(=O)OCC)nc2sc3c(c2c1=O)CC(C)(C)OC3 | -7
N#C[C@@H]1[C@H](c2ccccc2C2=CCCC2)[C@@H](CO)N1C(=O)NC1CCCCC1 | -17
Cc1ncc(Sc2ccc(Cl)cc2)c(-c2ccc(Cl)cc2)n1 | 22
O=C1Nc2ccccc2NC12CCN(c1ncnc3c1CCNC3)CC2 | 2
O=S(=O)(c1cccc(F)c1)N1CCC2(CC1)Nc1ccc(Cl)cc1-n1cccc12 | -2
O=c1cc(-c2ccccc2)c2cc(Cl)c(O)cc2o1 | -1
CC(C)NC(=O)N(C)C[C@@H]1Oc2ccc(NC(=O)c3ccncc3)cc2C(=O)N([C@@H](C)CO)C[C@@H]1C | -2
CN(C)C1CCN(C(=O)Cc2cccc(F)c2)C(C(=O)O)C1 (centres undefined) | 3

Screening data deposited in PubChem BioAssay by Broad Institute.
